# The supplement of paper PMC10849652
# The full data set covers some 7,900 targets. This sample favours those with a hit. About 0.6% of all pairs of compound and target were hits. A number with no mark means an inactive call.
# Columns and labels:
# Assay in all cases: log2 fold change, soluble protein after heating vs DMSO (PISA); higher = thermal stabilisation; K562 cells, 10 uM, 30 min; active = over 0.2 and 3.5 SD of the protein, either way, in both replicates (recomputed)
# [1] = compound: CC1=C(C=C(C=C1)NC(=O)C2=CC(=CC=C2)C(C)(C)C#N)NC3=CC4=C(C=C3)N=CN(C4=O)C
# Summary of the method: (§1)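 Soluble protein was defined as the supernatant after 21,000xg for 90 min. It came from K562 cells at 2×10^6 cells/mL given 10 μM compound for 30 min, heated in aliquots for 3 min across 48°C-58°C, pooled, and extracted in PBS with 0.5% NP-40 at 4°C, and was quantified by TMTpro 16plex LC-MS/MS with equalised channel sums. Thermal stability against control samples, from duplicates, is reported as log2 fold change.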
# [2] = compound: CC1=C(C=C(C=C1)NC(=O)C2=CC(=CC=C2)N(C)C)NC(=O)C3=CC=C(C=C3)O
# Summary of the method: as §1
# [3] = compound: CC1=CC=C(C=C1)SC2=C3C=C(SC3=CN=C2)C(=O)N
# Summary of the method: as §1
# [4] = compound: CC1=NC(=CC=C1)C2=C(N=C(N2)C(C)(C)C)C3=CC4=NC=CN=C4C=C3
# Summary of the method: as §1
# Nexturastat A = compound: CCCCN(Cc1ccc(C(=O)NO)cc1)C(=O)Nc1ccccc1 [Nexturastat A]
# Summary of the method: as §1
# vemurafenib = compound: CCCS(=O)(=O)Nc1ccc(F)c(C(=O)c2c[nH]c3ncc(-c4ccc(Cl)cc4)cc23)c1F [vemurafenib]
# Summary of the method: as §1
# [5] = compound: CCCS(=O)(=O)Nc1ccc(F)c(C(=O)c2c[nH]c3ncc(Cl)cc23)c1F
# Summary of the method: as §1
# [6] = compound: CCCc1cc(C)[nH]c(=O)c1CNC(=O)c1cc(-c2ccnc(N3CCN(C)CC3)c2)cc2c1cnn2C(C)C
# Summary of the method: as §1
# givinostat = compound: CCN(CC)Cc1ccc2cc(COC(=O)Nc3ccc(C(=O)NO)cc3)ccc2c1 [givinostat]
# Summary of the method: as §1
# barasertib = compound: CCN(CCCOc1ccc2c(Nc3cc(CC(=O)Nc4cccc(F)c4)[nH]n3)ncnc2c1)CCOP(=O)(O)O [barasertib]
# Summary of the method: as §1
# [7] = compound: CC[C@@H]1C(=O)N(C)c2cnc(Nc3ccc(C(=O)NC4CCN(C)CC4)cc3OC)nc2N1C1CCCC1
# Summary of the method: as §1
# volasertib = compound: CC[C@@H]1C(=O)N(C)c2cnc(Nc3ccc(C(=O)N[C@H]4CC[C@H](N5CCN(CC6CC6)CC5)CC4)cc3OC)nc2N1C(C)C [volasertib]
# Summary of the method: as §1
# [8] = compound: CC[C@H](C)N1C=C(C2=C(C=C(C=C21)C3=CN=C(C=C3)N4CCNCC4)C(=O)NCC5=C(C=C(NC5=O)C)C)C
# Summary of the method: as §1
# epoxomicin = compound: CC[C@H](C)[C@@H](C(=O)N[C@@H]([C@@H](C)O)C(=O)N[C@@H](CC(C)C)C(=O)[C@]1(CO1)C)NC(=O)[C@H]([C@@H](C)CC)N(C)C(=O)C [epoxomicin]
# Summary of the method: as §1
# [9] = compound: CCn1c(C(=O)N(C2CC2)C2CC2)cc2c3c(ncn3C)c(Nc3cc(C)n(C)n3)nc21
# Summary of the method: as §1
# [10] = compound: CCn1cc(-c2ccnc3[nH]c(-c4cccc(CN(C)C)c4)cc23)c(-c2ccc(NC(=O)N(C)C)cc2)n1
# Summary of the method: as §1
# [11] = compound: CN(C)CC(=O)Nc1ccc2[nH]c(=O)c3ccccc3c2c1
# Summary of the method: as §1
# rosiglitazone = compound: CN(CCOC1=CC=C(C=C1)C[C@H]2C(=O)NC(=O)S2)C3=CC=CC=N3 (racemic) [rosiglitazone]
# Summary of the method: as §1
# [12] = compound: CN1C2=C(C3=C1C(=O)N(N=C3)CC4=CC(=CC=C4)N)SC(=C2)S(=O)C
# Summary of the method: as §1
# [13] = compound: CN1CCC(CNc2ccc3ncc(-c4cccc(OC(F)(F)F)c4)n3n2)CC1
# Summary of the method: as §1
# UniProt P46063, sequence (P46063 whole entry, looked up): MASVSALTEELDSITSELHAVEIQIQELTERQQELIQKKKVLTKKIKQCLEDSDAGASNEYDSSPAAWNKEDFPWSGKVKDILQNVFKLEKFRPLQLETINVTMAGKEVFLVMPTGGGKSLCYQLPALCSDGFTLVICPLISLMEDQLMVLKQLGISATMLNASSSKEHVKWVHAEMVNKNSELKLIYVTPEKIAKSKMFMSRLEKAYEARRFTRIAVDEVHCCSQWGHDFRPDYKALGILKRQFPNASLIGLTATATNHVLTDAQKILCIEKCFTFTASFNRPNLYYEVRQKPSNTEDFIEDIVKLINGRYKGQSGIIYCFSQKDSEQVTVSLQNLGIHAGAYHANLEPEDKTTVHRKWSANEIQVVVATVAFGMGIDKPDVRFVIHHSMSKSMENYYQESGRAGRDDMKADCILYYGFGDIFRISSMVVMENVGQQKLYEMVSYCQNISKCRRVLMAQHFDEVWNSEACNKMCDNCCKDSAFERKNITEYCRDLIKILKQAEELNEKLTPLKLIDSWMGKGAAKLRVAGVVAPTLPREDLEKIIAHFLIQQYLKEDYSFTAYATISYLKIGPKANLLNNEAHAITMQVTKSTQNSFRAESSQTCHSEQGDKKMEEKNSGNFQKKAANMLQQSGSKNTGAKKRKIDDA
# UniProt Q14498, sequence (Q14498 whole entry, looked up): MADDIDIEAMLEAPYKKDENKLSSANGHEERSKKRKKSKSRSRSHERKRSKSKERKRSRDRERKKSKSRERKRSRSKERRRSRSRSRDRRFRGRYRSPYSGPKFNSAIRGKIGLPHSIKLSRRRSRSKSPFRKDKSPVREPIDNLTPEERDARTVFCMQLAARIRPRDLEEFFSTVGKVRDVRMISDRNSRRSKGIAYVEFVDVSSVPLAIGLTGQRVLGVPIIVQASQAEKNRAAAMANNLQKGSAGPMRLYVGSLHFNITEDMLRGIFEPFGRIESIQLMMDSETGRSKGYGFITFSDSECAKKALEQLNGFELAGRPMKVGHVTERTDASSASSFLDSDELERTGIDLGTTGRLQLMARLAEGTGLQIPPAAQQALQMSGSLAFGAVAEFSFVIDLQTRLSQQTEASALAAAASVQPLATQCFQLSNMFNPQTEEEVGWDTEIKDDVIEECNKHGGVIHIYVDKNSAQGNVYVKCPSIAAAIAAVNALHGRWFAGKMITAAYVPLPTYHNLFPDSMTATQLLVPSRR
# UniProt Q8WWV3, sequence (Q8WWV3 whole entry, looked up): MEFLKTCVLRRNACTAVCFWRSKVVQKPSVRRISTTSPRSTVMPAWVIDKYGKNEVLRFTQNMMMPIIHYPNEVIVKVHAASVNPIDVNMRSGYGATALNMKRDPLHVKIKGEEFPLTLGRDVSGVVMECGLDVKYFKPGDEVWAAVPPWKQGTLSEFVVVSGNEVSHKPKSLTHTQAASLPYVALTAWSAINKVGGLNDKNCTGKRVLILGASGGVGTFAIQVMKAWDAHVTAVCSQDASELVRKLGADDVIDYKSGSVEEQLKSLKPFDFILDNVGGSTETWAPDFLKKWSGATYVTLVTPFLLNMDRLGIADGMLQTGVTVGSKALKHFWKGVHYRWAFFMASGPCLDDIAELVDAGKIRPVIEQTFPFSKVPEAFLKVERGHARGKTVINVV
# UniProt Q92878, sequence (Q92878 whole entry, looked up): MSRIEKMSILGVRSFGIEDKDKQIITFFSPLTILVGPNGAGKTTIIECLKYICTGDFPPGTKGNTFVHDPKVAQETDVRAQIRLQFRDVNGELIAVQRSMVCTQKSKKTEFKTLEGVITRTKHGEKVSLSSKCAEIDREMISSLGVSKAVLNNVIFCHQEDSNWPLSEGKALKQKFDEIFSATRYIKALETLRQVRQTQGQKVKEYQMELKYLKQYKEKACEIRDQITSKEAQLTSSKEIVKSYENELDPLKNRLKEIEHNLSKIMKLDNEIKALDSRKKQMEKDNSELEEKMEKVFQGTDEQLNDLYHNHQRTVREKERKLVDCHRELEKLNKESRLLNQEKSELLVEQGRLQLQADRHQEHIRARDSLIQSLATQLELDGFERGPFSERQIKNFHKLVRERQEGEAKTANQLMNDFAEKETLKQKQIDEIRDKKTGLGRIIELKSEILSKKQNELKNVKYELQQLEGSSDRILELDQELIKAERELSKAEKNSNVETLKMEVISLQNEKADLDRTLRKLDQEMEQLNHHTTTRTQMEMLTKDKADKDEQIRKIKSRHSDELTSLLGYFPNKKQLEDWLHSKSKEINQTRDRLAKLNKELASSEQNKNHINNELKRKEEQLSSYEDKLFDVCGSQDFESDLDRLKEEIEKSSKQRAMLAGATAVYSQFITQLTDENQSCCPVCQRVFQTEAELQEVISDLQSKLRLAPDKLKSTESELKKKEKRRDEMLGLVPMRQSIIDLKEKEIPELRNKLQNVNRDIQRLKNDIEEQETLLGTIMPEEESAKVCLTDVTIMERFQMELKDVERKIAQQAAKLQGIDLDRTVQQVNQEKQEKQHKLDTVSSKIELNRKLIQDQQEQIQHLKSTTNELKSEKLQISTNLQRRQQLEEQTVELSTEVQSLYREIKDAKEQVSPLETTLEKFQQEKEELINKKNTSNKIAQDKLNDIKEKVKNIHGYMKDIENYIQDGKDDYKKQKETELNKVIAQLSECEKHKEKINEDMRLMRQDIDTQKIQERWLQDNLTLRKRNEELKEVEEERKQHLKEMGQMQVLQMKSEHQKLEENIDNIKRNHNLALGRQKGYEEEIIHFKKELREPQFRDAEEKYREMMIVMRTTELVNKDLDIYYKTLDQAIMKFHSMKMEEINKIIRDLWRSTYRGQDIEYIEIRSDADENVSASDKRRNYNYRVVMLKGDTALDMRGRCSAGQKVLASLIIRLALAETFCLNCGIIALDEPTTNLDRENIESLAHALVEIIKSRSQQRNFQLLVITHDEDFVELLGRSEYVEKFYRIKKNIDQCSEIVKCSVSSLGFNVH
# UniProt Q9BVS4, sequence (Q9BVS4 whole entry, looked up): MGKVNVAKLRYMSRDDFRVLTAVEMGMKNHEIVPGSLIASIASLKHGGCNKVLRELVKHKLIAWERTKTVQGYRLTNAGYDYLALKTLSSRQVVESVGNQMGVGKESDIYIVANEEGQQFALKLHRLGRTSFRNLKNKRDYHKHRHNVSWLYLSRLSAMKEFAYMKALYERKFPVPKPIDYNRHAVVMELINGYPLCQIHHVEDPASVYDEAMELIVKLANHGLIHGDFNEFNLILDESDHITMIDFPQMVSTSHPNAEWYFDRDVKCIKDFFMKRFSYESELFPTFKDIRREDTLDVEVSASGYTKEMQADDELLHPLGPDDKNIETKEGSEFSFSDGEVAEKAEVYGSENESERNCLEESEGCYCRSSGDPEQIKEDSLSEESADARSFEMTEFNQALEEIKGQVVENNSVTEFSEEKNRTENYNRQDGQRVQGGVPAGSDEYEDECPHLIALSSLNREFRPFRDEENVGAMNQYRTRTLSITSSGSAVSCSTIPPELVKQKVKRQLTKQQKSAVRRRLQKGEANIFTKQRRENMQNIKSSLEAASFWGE
# UniProt Q14151, sequence (Q14151 whole entry, looked up): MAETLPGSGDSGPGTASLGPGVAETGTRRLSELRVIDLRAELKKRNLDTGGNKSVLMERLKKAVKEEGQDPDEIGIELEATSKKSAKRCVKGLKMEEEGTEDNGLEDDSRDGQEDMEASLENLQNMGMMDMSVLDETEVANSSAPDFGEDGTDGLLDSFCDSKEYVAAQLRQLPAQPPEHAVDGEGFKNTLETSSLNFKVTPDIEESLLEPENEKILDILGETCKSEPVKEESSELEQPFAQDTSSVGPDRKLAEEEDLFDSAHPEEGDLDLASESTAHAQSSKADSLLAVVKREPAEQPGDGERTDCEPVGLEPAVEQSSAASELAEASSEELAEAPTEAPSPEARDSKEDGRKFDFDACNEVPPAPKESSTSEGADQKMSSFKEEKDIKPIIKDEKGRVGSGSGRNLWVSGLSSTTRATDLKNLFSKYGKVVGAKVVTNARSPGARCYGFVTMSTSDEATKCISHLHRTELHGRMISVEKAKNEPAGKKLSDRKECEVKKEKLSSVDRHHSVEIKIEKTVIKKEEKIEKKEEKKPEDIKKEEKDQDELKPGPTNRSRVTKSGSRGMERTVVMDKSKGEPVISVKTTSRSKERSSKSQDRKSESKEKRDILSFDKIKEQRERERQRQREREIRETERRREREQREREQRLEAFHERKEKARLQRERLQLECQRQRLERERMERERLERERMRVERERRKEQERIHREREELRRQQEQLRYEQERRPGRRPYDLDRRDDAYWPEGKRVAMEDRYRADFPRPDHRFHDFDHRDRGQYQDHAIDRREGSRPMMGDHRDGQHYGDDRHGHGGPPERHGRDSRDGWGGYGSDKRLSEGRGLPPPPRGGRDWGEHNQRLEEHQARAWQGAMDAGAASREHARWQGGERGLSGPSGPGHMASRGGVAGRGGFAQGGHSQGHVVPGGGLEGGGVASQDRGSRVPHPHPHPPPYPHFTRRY
# UniProt Q9NX18, sequence (Q9NX18 whole entry, looked up): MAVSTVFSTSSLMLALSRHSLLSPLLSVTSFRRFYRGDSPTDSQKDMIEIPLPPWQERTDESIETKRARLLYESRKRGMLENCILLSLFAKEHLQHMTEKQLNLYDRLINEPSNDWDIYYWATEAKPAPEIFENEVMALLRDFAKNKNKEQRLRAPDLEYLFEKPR
# UniProt Q8TD22, sequence (Q8TD22 whole entry, looked up): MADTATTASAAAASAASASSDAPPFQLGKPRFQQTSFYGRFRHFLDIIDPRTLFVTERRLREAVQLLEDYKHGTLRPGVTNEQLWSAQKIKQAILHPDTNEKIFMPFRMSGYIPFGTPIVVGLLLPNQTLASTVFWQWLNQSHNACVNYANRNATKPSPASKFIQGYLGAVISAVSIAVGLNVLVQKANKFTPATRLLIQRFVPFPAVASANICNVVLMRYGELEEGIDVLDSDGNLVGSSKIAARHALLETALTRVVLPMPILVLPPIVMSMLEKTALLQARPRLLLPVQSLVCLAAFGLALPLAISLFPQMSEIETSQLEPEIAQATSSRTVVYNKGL
Target,log2 fold change [1],log2 fold change [2],log2 fold change [3],log2 fold change [4],log2 fold change (Nexturastat A),log2 fold change (vemurafenib),log2 fold change [5],log2 fold change [6],log2 fold change (givinostat),log2 fold change (barasertib),log2 fold change [7],log2 fold change (volasertib),log2 fold change [8],log2 fold change (epoxomicin),log2 fold change [9],log2 fold change [10],log2 fold change [11],log2 fold change (rosiglitazone),log2 fold change [12],log2 fold change [13]
RGS10 (UniProt O43665),-0.012,-0.02,-0.02,-0.041,-0.012,0.048,0.034,0.02,0.026,0.016,-0.097,-0.205 (active),-0.043,0.101,-0.025,0.011,0.078,0.011,-0.111,-0.016
RTN4IP1 (UniProt Q8WWV3),0.253,-0.033,0.294,0.119,-0.061,0.034,-0.041,-0.218,-0.081,0.031,-0.118,-0.196,-0.059,-0.02,0.009,-0.079,-0.003,0.965 (active),-0.219,-0.12
SFXN5 (UniProt Q8TD22),-0.013,0,0.049,0.024,-0.026,0.135,0.012,0.012,0.124,0.057,0.048,-0.034,0.022,-0.009,-0.012,-0.039,0.006,0.007,-0.209,0.063
RPP25L (UniProt Q8N5L8),-0.028,-0.015,0.036,0.02,-0.01,-0.034,-0.035,-0.048,-0.073,-0.025,0.144,0.115,-0.042,-0.04,-0.052,0.059,-0.074,-0.093,0.061,0.058
RANBP2 (UniProt P49792),0.089,-0.07,-0.041,0.04,0.221,-0.086,0.03,-0.072,0.046,0.036,0.058,-0.006,-0.008,0,-0.063,0.099,0.026,0.03,-0.033,-0.052
RPS20 isoform 2 (UniProt P60866),0.056,0.021,-0.049,-0.077,0.112,-0.117,-0.068,0.008,-0.032,-0.063,0.114,0.31,-0.009,-0.103,-0.02,0.065,-0.03,-0.037,0.091,0.063
RPS12 (UniProt P25398),0.036,0.006,-0.013,-0.027,0.038,-0.057,-0.035,0.073,-0.035,-0.059,0.108,0.219,0.038,-0.021,-0.002,0.063,-0.028,-0.037,0.064,0.079
RECQL (UniProt P46063),0.028,-0.012,0.011,0.039,-0.002,-0.009,0.063,-0.007,0.038,-0.002,-0.032,-0.014,0.002,0,0.009,-0.021,0.016,0.032,-0.076,0.058
RIOK2 (UniProt Q9BVS4),0.035,0.006,-0.046,-0.021,0.178,-0.001,-0.007,0.056,0.035,0,0.133,0.267,0.015,-0.032,0.019,-0.013,-0.038,0.014,0.085,0.202
RAD50 isoform 2 (UniProt Q92878),0,-0.024,0.004,0.009,-0.005,0.027,0.038,0.014,0.026,0.033,-0.069,-0.228 (active),0.041,0.041,-0.012,-0.001,0.025,0.031,-0.03,-0.074
RCOR1 (UniProt Q9UKL0),-0.061,-0.089,0.037,0.021,0.054,0.016,0.029,-0.032,0.114,0.01,0.116,0.001,0.212,0.002,-0.002,-0.033,0.006,0.077,-0.024,-0.037
RBM39 (UniProt Q14498),-0.035,0,-0.011,0.071,0.043,0.084,0.083,0.034,0.131,0.012,-0.183,-0.487 (active),0.038,-0.027,-0.057,0.079,0.013,0.025,0.071,-0.045
SDHAF2 (UniProt Q9NX18),-0.047,0.026,0.079,0.019,0.076,0.028,-0.024,-0.06,0.036,0.005,0.089,0.093,-0.081,-0.057,0.053,0.06,-0.004,0.02,0.037,0.045
RSL1D1 (UniProt O76021),-0.019,0.039,-0.155,-0.148,0.256,-0.126,-0.137,0.15,0.087,-0.167,0.301,0.399,0.012,-0.517,-0.065,0.155,-0.214,-0.299,0.374,0.591
RHOXF2 (UniProt Q9BQY4),-0.03,0.034,-0.037,0.021,0.083,-0.015,0.012,-0.024,0.05,0.033,0.014,0.061,-0.046,0.024,-0.079,0.086,-0.028,-0.013,0.074,-0.073
SAFB2 (UniProt Q14151),0.011,0.068,-0.024,0.011,0.203,-0.048,-0.038,0.097,-0.011,-0.029,0.018,0.118,-0.022,-0.246,-0.003,0.203,-0.061,-0.028,0.235,0.23
